40 molecules from PubChem BioAssay AID1650 (Southern Research Specialized Biocontainment Screening …, 2009) can be followed below.

Each structure is given as a SMILES string. Measured potencies and affinities stand elsewhere. Active and inactive are the calls of the source. How the calls were made is not given here.

The nature of the assay: host cell cytotoxicity of antiviral hits, dose response, cytotoxicity control for West Nile virus antiviral project, secondary assay (AID 1650). As to conditions: Mammalian host cell viability, cytotoxicity counter-screen; series mostly up to 10 µM. Background: The purpose of a counterscreen is to sort out artefacts and off-target activity.
For the molecule `C=CCN=C1CC(C)(C)CC(=O)/C1=C(/O)CCC(=O)OC`, the molecule was called inactive.

Regarding `CCC(C)c1ccccc1NC(=O)COC(=O)c1ccc2[nH]c3c(c2c1)CCCC3` (stereo not given), the call was inactive.

`COc1cc(C=Nc2c(C)cc(C)cc2C)ccc1OC(C)=O`: the call was inactive.

Take `CCN(CC)S(=O)(=O)c1ccc(OC)c(NC(=O)c2cccc([N+](=O)[O-])c2C)c1`: the outcome was inactive.

On to `CCOC(=O)C1(Cc2ccccc2C(F)(F)F)CCN(C2CCN(C(C)C)CC2)CC1`, for which the result was inactive.

With `COc1ccc(-c2csc(NC3OC(=O)c4ccccc43)n2)cc1` (stereo not given), the call was inactive.

For the molecule `Cc1cccc(N(CC(=O)NCc2ccco2)C(=O)CCC(=O)Nc2ccccn2)c1C`, the molecule was called inactive.

Turning to `CN(C)c1nc(=Nc2cccc(Cl)c2)ss1`, the molecule was classed as inactive.

With `COC(=O)c1ccc(C(=O)Nc2cc(Cl)ccc2Cl)cc1NC(=O)c1ccccc1C`, the outcome was inactive.

For the molecule `CC(C)c1ccc(/C=C/C(=O)Nc2ccc(CN3CCOCC3)cc2)cc1`, the result was inactive.

In the case of `O=C(CCC1CCCC1)N=C1SC2CS(=O)(=O)CC2N1Cc1ccccc1` (stereo not given), the outcome was inactive.

Take `CN1CCN(c2ccc(C(F)(F)F)cc2NC(=O)Nc2ccccc2)CC1`: the molecule was classed as inactive.

On to `COC(=O)c1ccc(/C=C2/SC(=S)N(CCCC(=O)Nc3ccc(O)cc3)C2=O)cc1`, for which the result was inactive.

For the molecule `O=C(CCN1C(=O)/C(=C/c2ccccc2)SC1=S)NCCc1ccc(O)cc1`, the outcome was inactive.

For the molecule `Cn1cc([N+](=O)[O-])c(C(=O)Nc2ccn(C34CC5CC(CC(C5)C3)C4)n2)n1`, the outcome was inactive.

With `CCCC1=Nc2cc(C(=O)NCCN3CCCC3)ccc2Sc2ccccc21`, the molecule was called inactive.

For the molecule `CC1CCCC(C)N1CCCNC(=O)c1cc2c(s1)-c1ccccc1OC2` (stereo not given), the call was inactive.

With `CC(C)C(C(=O)Nc1ncn[nH]1)N1C(=O)c2ccccc2C1=O` (stereo not given), the molecule was called inactive.

In the case of `CN(C)CCCN(C(=O)c1ccc2c(c1)CCCC2)c1nc2ccc(F)cc2s1`, the molecule was classed as inactive.

As to `CCC1CCCCN1CCCNC(=O)c1ccc(/C=C2/Sc3ccccc3NC2=O)cc1` (stereo not given), the outcome was inactive.

For the molecule `CCCCN(C)CCNC(=S)Nc1ccc2nc(N3CCN(CC)CC3)cc(C)c2c1`, the call was inactive.

For `CCN(CC)S(=O)(=O)c1ccc2c(c1)c(=O)c(C(=O)NCCOC)cn2C`, the molecule was called inactive.

`CCCN1CCN(C(=S)Nc2ccc3nc(N4CCN(CC)CC4)cc(C)c3c2)CC1`: the outcome was inactive.

Regarding `Cc1ccc(-c2cc(C(=O)N(C)Cc3cnn(C)c3C)c3cc(Br)ccc3n2)cc1`, the molecule was classed as inactive.

As for `CCc1cc(-c2[nH]ncc2-c2ccc(OC)cc2)c(O)cc1O`, the molecule was classed as inactive.

As to `COc1ccc(-c2csc(N(CCCN(C)C)C(=O)c3ccccc3Cl)n2)cc1`, the molecule was called inactive.

As to `C=CCn1cc(C(=O)NCCOC)c(=O)c2cc(S(=O)(=O)N(CC)CC)ccc21`, the molecule was classed as inactive.

Regarding `Cc1ccccc1C(=O)c1cccn1CC(=O)NCCN1CCN(c2cccc(C)c2C)CC1`, the outcome was inactive.

For `COc1ccc(/C=C2/SC(=S)N(CCC(=O)N3CCN(C)CC3)C2=O)cc1`, the result was inactive.

As to `O=C(Nc1ccc(Nc2ccccc2)cc1)C(Cl)Cl`, the result was inactive.

Take `CN(Cc1ccccc1)c1nc(N)c([N+](=O)[O-])c(Nc2cccc(F)c2)n1`: the outcome was inactive.

With `CCOc1ccc(-c2cc(C(=O)NCCCN3CCN(CC)CC3)c3ccccc3n2)cc1`, the molecule was classed as inactive.

In the case of `COc1cccc(C2CC(c3c(-c4ccccc4)c4cc(Cl)ccc4[nH]c3=O)=NN2S(C)(=O)=O)c1OC` (stereo not given), the molecule was called inactive.

Regarding `CCOc1ccc2nc(N3CCCC(C(=O)NCCCN4CCCCC4)C3)sc2c1` (stereo not given), the call was inactive.

For the molecule `CN(C)CCNc1ncnc2c1sc1nc(N3CCCC3)c3c(c12)CC(C)(C)OC3`, the outcome was inactive.

As for `Nc1nonc1-n1nnc(C(=O)N/N=C/c2ccccc2Cl)c1CSc1ccccc1`, the molecule was classed as inactive.

Consider `CN(C)CCCNc1ncnc2c1c(-c1ccccc1)cn2-c1ccccc1`, for which the call was inactive.

In the case of `CCN(CC)CCNC(=O)c1ccc(NC(=O)/C=C/c2ccc3ccccc3n2)cc1`, the result was inactive.

Consider `Cc1nc([N+](=O)[O-])c(Br)n1CC(=O)c1ccc(Cl)cc1`, for which the molecule was called inactive.

Turning to `CCN1C/C(=C/c2ccc(N3CCOCC3)cc2)C(=O)/C(=C/c2ccc(N3CCOCC3)cc2)C1`, the call was inactive.
